Results: PubChem BioAssay AID489012 (National Center for Advancing Translational Sciences (NCATS), 2010)
Results filed as inconclusive are left out. Entries that show only a call come without a potency. Activity calls are given as the source filed them. Calls follow the shape of the dose curve; as a rule, active = well fitted activation curve with a large enough effect; inconclusive = small, poorly fitted or top-dose-only effect; inactive = no such curve, though single readings can be large or run the other way.

target: Relaxin receptor 1 (Homo sapiens) (UniProt Q9HBX9); experiment: qHTS Assay for Agonists of the Relaxin Receptor RXFP1: RXFP1 Hit Validation; conditions: HEK293T-RXFP1 cAMP TR-FRET, 30 min; series mostly up to 115 µM; also: nearly all actives have a fitted effect of over 65% in size;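 as to activation: cAMP rise lowers the TR-FRET signal in lysed cells with PDE4 inhibitor present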
Sequence (Q9HBX9 whole entry, looked up): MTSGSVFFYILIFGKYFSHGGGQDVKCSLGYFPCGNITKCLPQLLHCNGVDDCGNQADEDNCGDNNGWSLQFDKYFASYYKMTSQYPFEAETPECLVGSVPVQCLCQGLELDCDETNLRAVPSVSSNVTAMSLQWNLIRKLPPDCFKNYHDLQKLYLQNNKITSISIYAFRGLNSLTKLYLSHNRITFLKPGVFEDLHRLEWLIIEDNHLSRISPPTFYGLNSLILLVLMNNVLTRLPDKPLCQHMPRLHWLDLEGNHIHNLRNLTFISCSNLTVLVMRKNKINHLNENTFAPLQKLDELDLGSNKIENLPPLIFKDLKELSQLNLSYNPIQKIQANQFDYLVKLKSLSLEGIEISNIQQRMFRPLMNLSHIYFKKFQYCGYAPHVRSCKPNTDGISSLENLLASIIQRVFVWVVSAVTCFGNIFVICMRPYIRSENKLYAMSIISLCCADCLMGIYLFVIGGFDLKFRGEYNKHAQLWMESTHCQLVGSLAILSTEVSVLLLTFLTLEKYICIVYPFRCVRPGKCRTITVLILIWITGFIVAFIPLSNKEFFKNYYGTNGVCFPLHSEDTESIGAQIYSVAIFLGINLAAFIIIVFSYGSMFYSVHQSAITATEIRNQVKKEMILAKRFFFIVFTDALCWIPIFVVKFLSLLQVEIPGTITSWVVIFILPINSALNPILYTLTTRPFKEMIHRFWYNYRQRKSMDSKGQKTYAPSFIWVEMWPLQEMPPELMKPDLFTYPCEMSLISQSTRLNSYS
Source text: NIH Chemical Genomics Center [NCGC] NIH Molecular Libraries Probe Production Centers Network [MLPCN] MLPCN Grant: R03 MH085705-01A1 Assay Submitter (PI): Alexander Agoulnik NCGC Assay Overview: The relaxin hormone is involved in the variety of biological functions in normal tissues and diseases. The role of relaxin is well-established in female reproduction and parturition, mammary gland and endometrial development, maintenance of myometrial quiescence during pregnancy. Relaxin signaling through its G protein-coupled receptor (GPCR) RXFP1 results in ECM remodeling through regulation of collagen deposition, cell invasiveness, proliferation and overall tissue homeostasis. […] Recombinant human relaxin (rhRlx) is currently being tested in clinical trials as a protective agent in congestive heart failure, in treating severe preeclampsia, and as an anti-fibrotic agent in systemic sclerosis. Upon relaxin binding RXFP1 activation leads to the activation of adenylate cyclase (AC) via Gs. cAMP will activate PKA, which phosphorylates many signaling proteins. Thus, detection of cAMP increase is an easy and reliable indication of relaxin receptor activation. To screen for agonists of the relaxin receptor, a HEK293T cell line stably transfected with RXFP1 was used. RXFP1 activation was assayed by changes in cAMP levels as detected with a time-resolved fluorescence energy transfer (TR-FRET) cAMP detection kit.
NCGC Assay Protocol Summary: This is a cell-based assay for cAMP second messenger response to screen for agonists of the RXFP1 receptor. The assay was conducted in the presence of a PDE4 inhibitor (Ro 20174). The cells were lysed and the cAMP levels were measured with a TR-FRET cAMP kit. Presence of cAMP in the cell lysate disrupts binding between the cryptate-labeled anti-cAMP and d2-labeled cAMP pair, leading to a decrease in the TR-FRET signal. Data were normalized to the controls for basal activity (buffer only) and 100% activity (29 nM porcine relaxin). The EC50 values were determined from concentration-response data modeled with the standard Hill equation 1536-well assay protocol for the HEK293 RXFP1 cAMP assay: (1) Add 3 ul HEK293 RXFP1 cell culture. 2000 cells/well in DMEM/F12, 10% FBS, 1x Pen/Strep (dispensed offline with MultiDrop Combi). (2) Incubate 16-24 hr at 37C, 5% CO2. (3) Add 1 ul 400uM Ro20174 in DPBS, 0.05% BSA, 0.005% Tween 20. (3) Add 23 nl compounds in DMSO solution. Final concentration was 0.5 - 58 uM. (4) Incubate 30 min at 37C, 5% CO2. (5) Add 1 ul cAMP-d2 in lysis buffer (HTRF cAMP HiRange kit, CisBio). (6) Add 1 ul anti-cAMP antibody-cryptate in lysis buffer (HTRF cAMP HiRange kit, CisBio). (7) Incubate 30 min at room temperature. […] Keywords: relaxin, RXFP1, RXFP2, G-protein coupled receptor, cAMP, agonist, high throughput screening, MLSMR, MLSCN, NIH Roadmap, qHTS and NCGC
Potency is read from the fitted curve at half-maximal effect.

Row | Compound | Potency
1 | CC1CCCCN1C(=O)c1ccccc1NC(=O)c1ccco1 (stereo not given) | inactive
2 | COc1ccc(CN2C(=O)c3cccnc3C2=O)cc1S(=O)(=O)NC1CCCCC1 | 38.9 µM (active)
3 | CCn1c(=O)c2sccc2n2c(CCCC(=O)NCc3cccnc3)nnc12 | inactive
4 | CCOc1ccccc1NC(=O)CSc1ccc2nnc(-c3cccnc3)n2n1 | inactive
5 | CC[n+]1ccc(/C=C/c2ccc(N(C)C)cc2)c2ccccc21 | inactive
6 | CCCC(=O)Nc1ncnc2c1ncn2[C@@H]1O[C@@H]2COP(=O)(O)O[C@H]2[C@H]1OC(=O)CCC | 0.774 µM (active)
7 | O=C(Nc1ccccc1C(=O)N1CCN(c2ccccc2)CC1)c1ccco1 | inactive
8 | O=C(O)c1cccc(CSc2nnc(Cc3ccccc3)o2)c1 | inactive
9 | CC1(C)Cc2c(sc3ncnc(NN)c23)CO1 | inactive
10 | CCN(CC)S(=O)(=O)c1ccc(C)c(NC(=O)Cn2cnc3cc([N+](=O)[O-])ccc3c2=O)c1 | 38.9 µM (active)
11 | CCc1cc2cc3c(cc2nc1SCC(=O)Nc1nccs1)OCO3 | 17.3 µM (active)
12 | Cc1ccc(Cl)cc1NC(=O)CCCN1C(=O)c2cccnc2C1=O | inactive
13 | O=C(O)c1ccc(N=C2NC(=O)C(CO)(CO)S2)cc1 | inactive
14 | CN(C)c1ccc2nc3c(=O)[nH]c(=O)nc-3n(CC(O)C(O)C(O)CO)c2c1 (stereo not given) | inactive
15 | N#C/C(=C/c1ccc(OCc2ccccc2)cc1)C(=O)NC1CCCCC1 | inactive
16 | O=C(Nc1ccc(Cl)cc1)Nc1ccccc1Sc1ncc([N+](=O)[O-])s1 | inactive
17 | COc1ccc(CC(=O)N/N=C/c2cccnc2)cc1OC | inactive
18 | CCC(=O)Nc1ccc(-n2nnnc2SCC(=O)NNC(=O)c2ccco2)cc1 | inactive
19 | CN(Cc1ccccc1)C(=O)c1ccccc1NC(=O)c1ccco1 | inactive
20 | CC1(C)Cc2nc3sc4c(SCC(=O)NC(c5ccccc5)c5ccccc5)ncnc4c3cc2CO1 | 4.88 µM (active)

Row | Compound | Potency
21 | CCn1c(=O)c2cc(C(=O)Nc3cccc(C(C)=O)c3)sc2c2ccccc21 | inactive
22 | S=c1nc[nH]c2c1[nH]c1ccccc12 | 6.9 µM (active)
23 | Cc1cccc(NC(=O)c2ccccc2NC(=O)C2CCCCC2)c1C | inactive
24 | Cc1ccc(C(=O)Nc2ccccc2C(N)=O)o1 | inactive
25 | CCOC(=O)CSc1nc(=O)n2cc(C)ccc2n1 | inactive
26 | Cc1ccc2[nH]c3c(=S)nc[nH]c3c2c1 | 3.88 µM (active)
27 | CCOC(=O)CNC(=O)CSc1ccc2nnc(-c3cccnc3)n2n1 | inactive
28 | Cc1ccc(-c2ccc3nnc(SCC(=O)NCC4CCCO4)n3n2)cc1 (stereo not given) | inactive
29 | COc1ccccc1CNC(=O)CCCc1nnc2n(C)c(=O)c3sccc3n12 | inactive
30 | CC(=O)Nc1c2c3c(cccc3n(C)c1=O)C(=O)c1ccccc1-2 | inactive
31 | CC(C)(C)C(=O)Nc1ccccc1C(=O)NCc1ccco1 | inactive
32 | O=C(O)c1cc(-c2ccco2)nc2ccc(Br)cc12 | 19.4 µM (active)
33 | COC(=O)c1nc2ccc(N3CCOCC3)cc2c(C)c1C(=O)OC | 34.6 µM (active)
34 | CCc1nnc(NC(=O)CSc2nc(C)nc3c2c(=O)n(C)c(=O)n3C)s1 | 17.3 µM (active)
35 | Cc1c(CCOC(=O)c2cc([N+](=O)[O-])ccc2Cl)sc[n+]1CCCCS(=O)(=O)[O-] | inactive
36 | O=C(Nc1ccccc1C(=O)NCc1ccco1)c1ccccc1 | inactive
37 | COC(=O)CCNC(=O)Cn1cnc2sc3c(c2c1=O)CCCC3 | inactive
38 | COc1cc(-c2nnc(SCC(=O)N(C)C3CCS(=O)(=O)C3)o2)cc(OC)c1OC (stereo not given) | inactive
39 | CC(C)n1cnc2c(N(C)c3cccc(Cl)c3)nc(N(CCO)CCO)nc21 | inactive
40 | O=C(O)CCNc1ccc(NCCC(=O)O)c2c1C(=O)c1ccccc1C2=O | inactive
